PubChem BioAssay (NCATS)
Values joined by “and” are separate entries in the source; they are usually repeats but may differ in a detail not shown here. Equal entries are not always repeated. Records with an inconclusive call do not appear. Values without a mark were called inactive. Active and inactive are the calls of the source. Calls come from the whole dose curve; as a rule, active = well fitted curve in the direction sought with a large enough effect; inconclusive = small, poorly fitted or top-dose-only effect, or another doubt; inactive = no such curve, though single readings can be large; an effect the other way counts as inactive or inconclusive.

Tests used:
[1] = Viability qHTS for spleen associated tyrosine kinase inhibitor (SYKi) naive MV4-11 cells (AID 1963823); note: potency is the fitted concentration of half-maximal effect; nearly all actives have a fitted effect of over 40% in size
Outline: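 Luminescence from CellTiter-Glo, developed 10 min at room temperature, gave viability of MV4-11 cells never exposed to SYK inhibitor. Cells (500/well) had been incubated with compounds for 72 hr under standard culture conditions.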

[2] = Viability qHTS for spleen associated tyrosine kinase inhibitor (SYKi) drug resistant MV4-11 cells (AID 1963824); note: potency is the fitted concentration of half-maximal effect; nearly all actives have a fitted effect of over 35% in size
Outline: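 SYK-inhibitor-resistant MV4-11 AML cells were seeded at 500 per well onto compound and cultured 72 hours (37 °C, 5% CO2). CellTiter-Glo was then added, and after 10 min at room temperature, luminescence gave viability.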

[3] = Quantitative highthroughput screen to assess conditional lethalithy of NOMO1 cells grown in RPMI1640 with untreated serum (RPMI+s) (AID 1963876); note: nearly all actives have a fitted effect of over 35% in size; note: potency is the fitted concentration of half-maximal effect;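 for Viability: 100% = DMSO wells and 0% = empty wells without cells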
Outline: (§1)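 Each medium arm—HPLM with 10% dialyzed FBS, or RPMI1640 with 5 mM glucose and 10% untreated or dialyzed FBS—was screened against an 11-point, 3-fold compound titration for 48 h at 37 °C, with CellTiter-Glo luminescence as endpoint.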

[4] = Quantitative highthroughput screen to assess conditional lethalithy of NOMO1 cells grown in RPMI1640 with dialyzed fetal bovine serum (RPMI+ds) (AID 1963877); note: nearly all actives have a fitted effect of over 30% in size; note: potency is the fitted concentration of half-maximal effect;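 for Viability: series mostly up to about 46 µM; 100% = DMSO control wells and 0% = empty wells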
Outline: as §1

[5] = Quantitative highthroughput screen to assess conditional lethalithy of NOMO1 cells grown in Human Plasma-Like Medium with dialyzed fetal bovine serum (HPLM+ds) (AID 1963878); note: nearly all actives have a fitted effect of over 35% in size; note: potency is the fitted concentration of half-maximal effect;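 for Viability: 100% = DMSO wells and 0% = empty wells on each plate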
Outline: as §1

[6] = Quantitative highthroughput screen to assess conditional lethalithy of P12 Ichikawa cells grown in RPMI1640 with dialyzed fetal bovine serum (RPMI+ds) (AID 1963880); conditions: Potency: P12-Ichikawa viability; note: nearly all actives have a fitted effect of over 35% in size; note: potency is the fitted concentration of half-maximal effect;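 for Viability: 100% = DMSO wells and 0% = empty wells on each plate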
Outline: as §1

[7] = Quantitative highthroughput screen to assess conditional lethalithy of P12 Ichikawa cells grown in RPMI1640 with untreated serum (RPMI+s) (AID 1963881); conditions: Potency: viability; note: nearly all actives have a fitted effect of over 35% in size; note: potency is the fitted concentration of half-maximal effect;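 for Viability: series mostly up to about 46 µM; 100% = DMSO wells and 0% = empty wells without cells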
Outline: as §1

[8] = Quantitative highthroughput screen to assess conditional lethalithy of SEM cells grown in Human Plasma-Like Medium with dialyzed fetal bovine serum (HPLM+ds) (AID 1963882); note: nearly all actives have a fitted effect of over 35% in size; note: potency is the fitted concentration of half-maximal effect; for Viability: series mostly up to about 46 µM
Outline: as §1

[9] = Quantitative highthroughput screen to assess conditional lethalithy of SEM cells grown in RPMI1640 with unreated serum (RPMI+s) (AID 1963883)
Outline: as §1

[10] = Quantitative highthroughput screen to assess conditional lethalithy of SEM cells grown in RPMI1640 with dialyzed fetal bovine serum (RPMI+ds) (AID 1963884); note: nearly all actives have a fitted effect of over 35% in size; note: potency is the fitted concentration of half-maximal effect;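 for Viability: series mostly up to about 46 µM; 100% = DMSO control wells and 0% = empty wells without cells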
Outline: as §1

[11] = Cellular viability qHTS for adrenocortical cancer (ACC) cell line SW-13 (AID 1963989); conditions: SW-13 ACC cells viability, CellTiter-Glo, 48 h; activity (max response): hits give low values; note: nearly all actives have a fitted effect of over 65% in size; note: potency is the fitted concentration of half-maximal effect;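 for activity (max response): cells grown in serum-free medium with ITS supplement; % is set by controls: 0 for no effect and ±100 for the full control effect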
Outline: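 48 h treatment, SW-13 in ITS/DMEM serum-free; doses up to 46 uM; readout CellTiter-Glo luminescence; curve fit four-parameter logistic.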

[12] = Cellular viability qHTS for adrenocortical cancer (ACC) cell line NCI-H295R (AID 1963990); note: nearly all actives have a fitted effect of over 60% in size; note: potency is the fitted concentration of half-maximal effect
Outline: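 Compound titrations (up to 46 uM final) are applied to NCI-H295R cultures for 48 h at 37C. Viable cell number is estimated by CellTiter-Glo signal, normalised to DMSO and doxorubicin controls.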

[13] = Quantitative highthroughput screen to assess conditional lethalithy of P12 Ichikawa cells grown in Human Plasma-Like Medium with dialyzed fetal bovine serum (HPLM+ds) (AID 1963879); conditions: Potency: viability
Outline: as §1

Compound | Potency [1] | Potency [2] | Potency [3] | Potency [4] | Potency [5] | Potency [6] | Potency [7] | Potency [8] | Potency [9] | Potency [10] | Potency [11] | Potency [12] | Potency [13] | activity (max response) [11]
C=CC(=O)N1CCc2ccc(-n3c(=O)ccc4cnc5ccc(-c6cnn(C)c6)cc5c43)cc21 | 0.632 µM (active) | 0.091 µM (active) | 7.43 µM (active) | 4.69 µM (active) | 3.72 µM (active) | 7.43 µM (active) | 7.43 µM (active) | 3.32 µM (active) | 3.32 µM (active) | 3.32 µM (active) | 3.58 µM (active) | 0.506 µM (active) | – | –
O=C(O)c1ccc2c(c1)nc(Nc1cccc(Cl)c1)c1ccncc12 | 1.84 µM (active) and 1.32 µM (active) | 1.64 µM (active) and 1.66 µM (active) | 5.9 µM (active) | 7.43 µM (active) | 4.69 µM (active) | 5.9 µM (active) | 4.69 µM (active) | – | – | – | 3.55 µM (active) | 2.51 µM (active) | – | –
OCc1ccc(-c2nn(Cc3ccccc3)c3ccccc23)o1 | 5.25 µM (active) | 4.68 µM (active) | 13.2 µM (active) | 16.6 µM (active) | 16.6 µM (active) | – | – | – | – | – | – | – | inactive | -19%
Cc1cc2c(F)c(Oc3ncnn4cc(OC[C@@H](C)O)c(C)c34)ccc2[nH]1 | 5.9 µM (active) | 9.34 µM (active) | inactive | inactive | inactive | – | 18.7 µM (active) | – | – | 9.35 µM (active) | – | inactive | – | –
CCOC(=O)c1ccc(C#Cc2ccc3c(c2)C(C)(C)CCS3)nc1 | 5.25 µM (active) | 3.76 µM (active) | inactive | inactive | inactive | inactive | inactive | inactive | – | inactive | – | inactive | – | -8.69%
